TDP1 block – TDP1 (human) enzyme inhibition. 350,000 tested, 0.28% active. AID 485290. Q9NUW8. recombinant TDP1, AlphaScreen DNA substrate cleavage. Potency, µM (highest dose often 130 µM), inactives show at the highest dose activity change, negative = inhibition, actives largely listed as inhibitors; further: nearly all actives have a fitted effect of over 40% in size
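Recombinant E. coli-expressed Tdp1 (1 nM) preincubated with compound 15 min at RT, then 5'-biotin/3'-phosphotyrosine-FITC DNA substrate (15 nM) added for 5 min. AlphaScreen beads (10 ug/ml) added, 10 min RT; tyrosine-FITC cleavage read as signal loss.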
VP16 counter – Gal4-VP16 reporter inhibition counter-screen. Drosophila S2 Gal4-VP16 UAS-luciferase, luminescence, 20 h. Potency, µM (titrated, usually from 53.6 µM), without a hit: at the top dose activity, negative = inhibition, hits mostly inhibitors. 310,000 tested, 3.5% active;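 further: Gal4-VP16 expression switched on by copper sulfate through the metallothionein promoter; nearly all actives have a fitted effect of over 50% in size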
RORgamma inh – blocks mouse ROR gamma transcriptional activity; Potency, µM (series often up to 53.6 µM), for inactives: at the highest dose activity change, negative = inhibition, most hits filed as inhibitors; 310,000 tested, 5.4% active; Drosophila S2 Gal4-RORgamma UAS-luciferase reporter, 20 h; further: nearly all actives have a fitted effect of over 60% in size
Target sequence (P51450 whole entry, looked up, the tested form may be a part): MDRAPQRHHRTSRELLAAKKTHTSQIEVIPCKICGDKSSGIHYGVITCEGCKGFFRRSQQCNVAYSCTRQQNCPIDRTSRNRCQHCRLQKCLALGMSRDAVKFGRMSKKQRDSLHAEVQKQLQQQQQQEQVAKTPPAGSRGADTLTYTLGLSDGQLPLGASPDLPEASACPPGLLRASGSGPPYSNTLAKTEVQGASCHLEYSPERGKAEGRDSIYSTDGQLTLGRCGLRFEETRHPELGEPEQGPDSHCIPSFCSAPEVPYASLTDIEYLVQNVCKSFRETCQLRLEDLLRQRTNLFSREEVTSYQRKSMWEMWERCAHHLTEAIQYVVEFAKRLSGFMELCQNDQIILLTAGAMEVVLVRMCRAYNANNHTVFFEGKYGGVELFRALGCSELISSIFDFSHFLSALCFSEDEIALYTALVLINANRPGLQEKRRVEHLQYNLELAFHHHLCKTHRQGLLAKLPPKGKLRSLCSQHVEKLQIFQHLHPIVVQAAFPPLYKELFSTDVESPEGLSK
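Read-out: Photinus luciferase luminescence; inhibitors lower reporter signal. Insect Schneider cells with Gal4-ROR gamma fusion under metallothionein promoter, UAS reporter; 700 uM final copper sulfate induction, 20 hr, ambient temperature.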
TDP1 cell CPT – growth inhibition of DT40 Tdp1-/-;hTDP1 cells with camptothecin (screen for TDP1 inhibitors) | 420,000 tested, 12% active | Potency, µM (titrated, usually from 46.2 µM), without a hit: top-dose activity change, negative = growth inhibition, actives largely listed as inhibitors | AID 686979 | chicken DT40 Tdp1-/-;hTDP1 cells + 20 nM CPT, ATP luminescence, 48 h; further: nearly all actives have a fitted effect of over 55% in size
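Cell growth measured by CellTiter-Glo luminescence after a minimum 48 h, 37 C compound exposure with 20 nM CPT in Tdp1-knockout DT40 cells stably expressing hTDP1, seeded 400/well; qHTS titration format.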
TDP1 cell noCPT – qHTS for Inhibitors of human tyrosyl-DNA phosphodiesterase 1 (TDP1): qHTS in cells in absence of CPT; DT40 Tdp1-/- hTDP1 cells, no CPT, ATP luminescence, 48 h; Potency, µM (highest dose often 46.2 µM), for the others: at the top dose activity change, negative = growth inhibition, usual class: inhibitors; 420,000 tested, 15% active; AID 686978, 2013; further: nearly all actives have a fitted effect of over 55% in size
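DT40 Tdp1-/-;hTDP1 cells, no CPT (DMSO vehicle only), 400 cells/well; compounds pin-transferred; ≥48 hr, 37 °C; CellTiter-Glo 30 min RT dark, luminescence read.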
Numbers without * were called inactive; ! = repeats disagree; [ ] = dose if it differs, or a comment. Shown are actives, neighbours in structure and some others; about 19% of the full set was active somewhere. The call rests on the fitted dose curve; in most records, active means well fitted curve in the direction sought with a large enough effect; inconclusive means small, poorly fitted or top-dose-only effect, or another doubt; inactive means no such curve, though single readings can be large; an effect the other way counts as inactive or inconclusive. On the % scale 0 is the no-effect control and ±100 the full control effect; potency means the concentration at half of the fitted maximal effect.

What do the screens show for `COc1ccc(C2C(C#N)=C(N)N(c3sc4c(c3C#N)CCCC4)C3=C2C(=O)CC(C)(C)C3)cc1OC` (centres undefined)?
TDP1 block: 8%; VP16 counter: -1%; RORgamma inh: 5%; TDP1 cell CPT: 18µM*; TDP1 cell noCPT: inconclusive

How did Cc1ccccc1NC(=O)Nc1cccs1 do in these assays?
TDP1 block: 11%; VP16 counter: -3%; RORgamma inh: inconclusive; TDP1 cell CPT: inconclusive; TDP1 cell noCPT: inconclusive

Results for Cc1ccc(C2=NC3(CCCCC3)NC2=S)cc1 ?
TDP1 block: 0%; VP16 counter: 4µM*; RORgamma inh: 2µM*; TDP1 cell CPT: 0%; TDP1 cell noCPT: -7%

What do the screens show for `CC1=C(C(=O)N(C)C)CC(CC(=O)NCC2CCCCC2)C(=O)N1Cc1ccccc1` (centres undefined)?
TDP1 cell CPT: -13%; TDP1 cell noCPT: -14%

Results for CCN(c1ccccc1)S(=O)(=O)c1ccc2c(c1)CC(C)N2C(=O)C1CC1 (centres undefined) ?
TDP1 block: -2%; VP16 counter: inconclusive; RORgamma inh: inconclusive; TDP1 cell CPT: inconclusive; TDP1 cell noCPT: -20%

What do the screens show for `O=C(Oc1ccc(C(=S)N2CCOCC2)cc1)c1ccccc1`?
TDP1 block: 5%; VP16 counter: -15%; RORgamma inh: 35%; TDP1 cell CPT: 11%; TDP1 cell noCPT: -15%

What do the screens show for `CNc1nc(Cl)nc2ncn(C)c12`?
TDP1 cell CPT: 0%; TDP1 cell noCPT: -2%

How did COc1ccc(OC2C=CC(C#Cc3ccc(C(C)(C)C)cc3)OC2CO)cc1 (centres undefined) do in these assays?
TDP1 block: 1%[21 µM]; VP16 counter: -28%[10 µM]; RORgamma inh: -1%[10 µM]

How did COc1ccccc1NC(=O)COC(=O)CN1C(=O)C(=O)c2ccccc21 do in these assays?
TDP1 block: 0%; VP16 counter: 14%; RORgamma inh: 1%; TDP1 cell CPT: 8.2µM*; TDP1 cell noCPT: inconclusive

What do the screens show for `O=C(CSc1nc2[nH]ncc2c(=O)n1-c1ccccc1)NCCc1ccccc1`?
TDP1 block: 2%; VP16 counter: 3%; RORgamma inh: -1%; TDP1 cell CPT: -2%; TDP1 cell noCPT: inconclusive

How did CCCc1c(C(=O)N/N=C/c2ccc(C)s2)nnn1-c1nonc1N do in these assays?
TDP1 block: -9%; VP16 counter: 2.8µM*; RORgamma inh: 1µM*; TDP1 cell CPT: 7%; TDP1 cell noCPT: 21%

Results for COCCn1c(C(C)C)nc2sc3ccccc3c(=O)c2c1=O ?
TDP1 block: 4%; VP16 counter: -1%; RORgamma inh: 1%; TDP1 cell CPT: -20%; TDP1 cell noCPT: -27%

What do the screens show for `CC(=O)Nc1ccc(NC(=O)COC(=O)c2ccc(Cl)nc2)cc1`?
TDP1 block: -15%; TDP1 cell CPT: 0%; TDP1 cell noCPT: -15%

How did CCN(CC)S(=O)(=O)c1cc(NC(=O)C2CCN(c3ncnc4sc(C)c(C)c34)CC2)ccc1Cl do in these assays?
TDP1 block: -13%; TDP1 cell CPT: 15µM*; TDP1 cell noCPT: 21µM*

Results for O=C(COc1ccc2oc3c(c2c1)CCCC3)Nc1cccc(Br)c1 ?
TDP1 cell CPT: inconclusive; TDP1 cell noCPT: 21µM*

What do the screens show for `Cc1cccc(NC(=O)CCc2ccccc2)c1`?
TDP1 block: 5%; VP16 counter: -11%; RORgamma inh: 6%; TDP1 cell CPT: -13%; TDP1 cell noCPT: -3%

Results for CC(/C=N/n1c(-c2ccc(Cl)cc2)n[nH]c1=S)=C\c1ccco1 ?
TDP1 block: 5%; VP16 counter: 4µM*; RORgamma inh: 3.2µM*; TDP1 cell CPT: inconclusive; TDP1 cell noCPT: inconclusive

What do the screens show for `CC1(C)CN(C2CCCCC2)C(=O)[C@H]1CC(=O)Nc1ccccc1`?
TDP1 cell CPT: -21%; TDP1 cell noCPT: inconclusive

What do the screens show for `CN(CC(=O)Nc1ccccc1F)S(=O)(=O)c1ccc2c(c1)n(C)c(=O)c(=O)n2C`?
TDP1 block: 2%; VP16 counter: -5%; RORgamma inh: 27%; TDP1 cell CPT: 7%; TDP1 cell noCPT: 2%

What do the screens show for `CN(C)CC(C)(C)CNS(=O)(=O)c1ccc(OC(F)(F)F)cc1`?
TDP1 block: 2%; VP16 counter: 1%; RORgamma inh: -1%; TDP1 cell CPT: -8%; TDP1 cell noCPT: -11%

Results for Cc1cc(-c2cccs2)c(C#N)c(=S)[nH]1 ?
VP16 counter: inconclusive; RORgamma inh: 10µM*; TDP1 cell CPT: -25%; TDP1 cell noCPT: -7%

How did COc1ccc(NS(=O)(=O)c2cccc(C(=O)NNC(=O)CNC(=O)c3ccccc3Cl)c2)cc1 do in these assays?
TDP1 cell CPT: -5%; TDP1 cell noCPT: 4%

How did O=C(O)c1ccc(/C=C/c2nc3sc4c(c3c(=O)[nH]2)CCC4)cc1 do in these assays?
TDP1 block: 50µM*; VP16 counter: -6%; RORgamma inh: 2%; TDP1 cell CPT: 6%; TDP1 cell noCPT: 3%

Results for CCOC(=O)N1CCN(c2cc(C)nc3nc(C)nn23)CC1 ?
TDP1 block: -3%; VP16 counter: 3%; RORgamma inh: -34%; TDP1 cell CPT: 11%; TDP1 cell noCPT: 5%

How did O=C(NC1CCCN(Cc2ccc(Cl)cc2)C1)c1cnc2ccccn2c1=O (centres undefined) do in these assays?
TDP1 block: 5%[56.1 µM]; VP16 counter: -5%; RORgamma inh: inconclusive; TDP1 cell CPT: inconclusive; TDP1 cell noCPT: 18µM*

Results for O=C(N/N=C/c1ccccc1OCc1ccccc1)c1cccs1 ?
TDP1 block: 7%; VP16 counter: -20%; RORgamma inh: inconclusive; TDP1 cell CPT: inconclusive; TDP1 cell noCPT: 15µM*

Results for Cc1ccc(O)c(NC(=S)NC(=O)Cc2ccc(Cl)cc2)c1 ?
VP16 counter: 11µM*; RORgamma inh: 13µM*; TDP1 cell CPT: inconclusive; TDP1 cell noCPT: inconclusive

What do the screens show for `COc1ccc2cc(C(=O)Nc3ccccc3)sc(=O)c2c1OC`?
TDP1 block: 16µM*; VP16 counter: -11%; RORgamma inh: 30%; TDP1 cell CPT: -23%; TDP1 cell noCPT: -20%
